Calls of active or inactive are those of the source. The calls were made as follows: active = hit-call score of the fitted dose curve at least 0.9, where 1 is the maximum; inactive = score below 0.9.
Experiments:
[1] = ATG_CRE_CIS: Attagene CIS-FACTORIAL HepG2 Assay for human cAMP Responsive Element (CRE) binding protein 3 (AID 2282926); settings: HepG2 CRE cis-reporter, Attagene multiplexed mRNA; actives raise or lower the signal
How it was run: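 Liver-derived HepG2, transfected with a CRE-containing reporter panel, exposed 24 h; transcript levels sized and quantified by capillary electrophoresis of labelled amplicons; signal changes either way referenced to vehicle.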

[2] = target: CCAAT/enhancer-binding protein beta (Homo sapiens) (UniProt P17676); test: ATG_C_EBP_CIS: Attagene CIS-FACTORIAL HepG2 Assay for human CCAAT/Enhancer Binding Protein (C/EBP) beta (AID 2282927); settings: HepG2 Attagene cis-factorial transcription factor reporter; actives raise or lower the signal
How it was run: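 Following a 24 h incubation with test chemical, transfected HepG2 cells yielded RNA whose reporter transcripts were quantified by RT-PCR and fluorescent capillary electrophoresis, with DMSO serving as baseline for bidirectional fitting.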

[3] = ATG_CMV_CIS: Attagene CIS-FACTORIAL HepG2 Assay for human CMV (Internal Marker) (AID 2282928); settings: HepG2 CMV promoter reporter, transcription factor profiling; actives raise or lower the signal;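 also: endpoint acts as a background internal control marker rather than a target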
How it was run: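 24 h chemical treatment, HepG2 with transient multi-reporter transfection; RNA → oligo(dT) RT → PCR → 6-FAM extension → HpaI digest → CE fluorescence. Bidirectional fit, DMSO negative control.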

[4] = target: Aryl hydrocarbon receptor (Homo sapiens) (UniProt P35869); test: ATG_Ahr_CIS: Attagene CIS-FACTORIAL HepG2 Assay for human Aryl Hydrocarbon Receptor (Ahr) (AID 2282930); settings: HepG2 AhR cis-factorial reporter transcription; actives raise or lower the signal
How it was run: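 Values derive from bidirectional fitting against DMSO negative control. Underlying signal: cis-element reporter mRNA in transiently transfected HepG2, harvested 24 h post-dose and measured by RT-PCR plus capillary electrophoresis.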

[5] = ATG_AP_2_CIS: Attagene CIS-FACTORIAL HepG2 Assay for human Activator Protein 2 (AP-2) (AID 2282932); settings: HepG2 AP-2 cis-reporter, Attagene transcription factor profiling; actives raise or lower the signal
How it was run: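 Assay in transfected HepG2 with promoter-regulated reporters, 24 h incubation after dosing. Signal is reporter mRNA fluorescence (RT-PCR, capillary electrophoresis), analysed for both increases and decreases relative to DMSO controls.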

[6] = ATG_BRE_CIS: Attagene CIS-FACTORIAL HepG2 Assay for human Bone Morphogenetic Protein (BMP) Response Element (BRE) (AID 2282933); settings: HepG2 BMP response element reporter, Attagene transcription factor profiling; actives raise or lower the signal
How it was run: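 Fluorescence-labelled reporter cDNA fragments, separated by capillary electrophoresis, gave the signal for this component of a 52-readout multiplex. HepG2 cells were transfected, exposed to chemicals for 24 h, and compared with DMSO using bidirectional fitting.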

[7] = target: Transcription factor E2F1 (Homo sapiens) (UniProt Q01094); test: ATG_E2F_CIS: Attagene CIS-FACTORIAL HepG2 Assay for human E2F Transcription Factor 1 (AID 2282935); settings: HepG2 Attagene cis-reporter, E2F reporter RNA transcripts; actives raise or lower the signal
How it was run: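 In this cis-factorial format, endogenous factor activity drives transfected reporters in HepG2; transcripts collected at 24 h are quantified by fluorescence after RT-PCR and capillary separation.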

[8] = ATG_E_Box_CIS: Attagene CIS-FACTORIAL HepG2 Assay for human Enhancer Box (E-box) (AID 2282936); settings: HepG2 E-box cis-reporter transcription, actives raise or lower the signal
How it was run: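 Measured 24 h post-dosing in HepG2 cells transfected with multiple cis-regulated reporter units, signal being reporter mRNA induction detected by fluorescent RT-PCR with capillary electrophoresis; gain or loss fitted against DMSO.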

[9] = ATG_M_61_CIS: Attagene CIS-FACTORIAL HepG2 Assay for M61 Transcription Factor (Internal Marker) (AID 2282937); settings: HepG2 Attagene CIS-FACTORIAL M61 internal marker reporter; actives raise or lower the signal
How it was run: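 HepG2 cells transiently transfected with cis-element-driven multiple reporter transcription units, dosed for 24 h. Reporter mRNA measured by RT-PCR, 6-FAM primer-extension labelling, HpaI digestion and capillary electrophoresis; bidirectional fit versus DMSO baseline.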

[10] = ATG_EGR_CIS: Attagene CIS-FACTORIAL HepG2 Assay for human Early Growth Response 1 (EGR1) (AID 2282938); settings: HepG2 Attagene CIS-FACTORIAL EGR reporter mRNA; actives raise or lower the signal
How it was run: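 HepG2 cells transiently transfected with cis-promoter-driven multiplexed reporter transcription units; reporter mRNA measured 24 h after compound dosing by RT-PCR, 6-FAM primer extension, HpaI digestion and capillary electrophoresis. Bidirectional fit versus DMSO baseline.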

[11] = ATG_M_19_CIS: Attagene CIS-FACTORIAL HepG2 Assay for M19 Transcription Factor (Internal Marker) (AID 2282939); settings: HepG2 Attagene CIS-FACTORIAL M19 internal marker reporter; actives raise or lower the signal
How it was run: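 HepG2, MRTU transient transfection, 24 h dosing. Total RNA → RT-PCR → 6-FAM primer extension → HpaI digest → CE fluorescence. Bidirectional curve fit, DMSO negative control.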

[12] = ATG_Ets_CIS: Attagene CIS-FACTORIAL HepG2 Assay for human Erythroblast Transformation Specific (ETS) (AID 2282941); settings: HepG2 ETS cis-reporter transcription, actives raise or lower the signal
How it was run: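 Cis-regulated reporter mRNA induction in HepG2 (transient transfection), 24 h exposure, RT-PCR plus capillary electrophoresis detection; DMSO serves as negative control and baseline.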

[13] = target: Hepatocyte nuclear factor 3-beta (Homo sapiens) (UniProt Q9Y261); test: ATG_FoxA2_CIS: Attagene CIS-FACTORIAL HepG2 Assay for human Forkhead box A2 (FOXA2) (AID 2282942); settings: HepG2 cis-reporter transcription factor activity, 24 h; actives raise or lower the signal
How it was run: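 HepG2 cells transiently transfected with multiple cis-regulated reporter transcription units, dosed for 24 h. Reporter mRNA measured by RT-PCR, 6-FAM labelling, HpaI digestion and capillary electrophoresis; bidirectional fitting against DMSO baseline.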

[14] = ATG_FoxO_CIS: Attagene CIS-FACTORIAL HepG2 Assay for human Forkhead box O (FoxO) (AID 2282943); settings: HepG2 Attagene cis-reporter, FoxO element, mRNA; actives raise or lower the signal
How it was run: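 Values reflect reporter mRNA induction or loss in HepG2 cells 24 h post-dosing, fitted bidirectionally with DMSO as negative control and baseline. Detection used RT-PCR and fluorescence capillary electrophoresis.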

[15] = ATG_GATA_CIS: Attagene CIS-FACTORIAL HepG2 Assay for human GATA Binding Protein (AID 2282944); settings: HepG2 GATA cis-element reporter, Attagene multiplex mRNA; actives raise or lower the signal
How it was run: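 Cells: HepG2, transiently transfected with cis-regulated reporter transcription units. Exposure: 24 h. Detection: RT-PCR plus capillary electrophoresis of FAM-labeled fragments. Analysis: bidirectional, DMSO as baseline.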

[16] = ATG_GLI_CIS: Attagene CIS-FACTORIAL HepG2 Assay for human Zinc Finger Protein GLI1 (AID 2282945); settings: HepG2, Attagene cis-factorial reporter mRNA, GLI element; actives raise or lower the signal
How it was run: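 HepG2 cells transiently transfected with cis-promoter multiplexed reporter units report endogenous transcription factor activity. After 24 h chemical exposure, reporter mRNA was quantified by RT-PCR, 6-FAM labelling, HpaI digestion and capillary electrophoresis, with bidirectional fitting against DMSO.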

[17] = ATG_AP_1_CIS: Attagene CIS-FACTORIAL HepG2 Assay for human Activator Protein 1 (AP-1) (AID 2282931); settings: HepG2 Attagene cis-factorial AP-1 reporter mRNA; actives raise or lower the signal
How it was run: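 HepG2 cells transiently transfected with cis-element-driven multiplex reporter units; 24 h compound exposure. Reporter mRNA quantified by RT-PCR, FAM-labelled fragments resolved by capillary electrophoresis; bidirectional fit versus DMSO baseline.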

[18] = target: Retinoic acid receptor alpha (Homo sapiens) (UniProt P10276); test: ATG_DR5_RAR_CIS: Attagene CIS-FACTORIAL HepG2 Assay for human Retinoic Acid Receptor Alpha (RARE), DR5 submotif (AID 2282934); settings: HepG2 Attagene cis-factorial RARE DR5 reporter, mRNA; actives raise or lower the signal
How it was run: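 Endpoint fitted in both directions relative to DMSO as negative control. It reflects DR5 cis-element reporter mRNA induction in transiently transfected HepG2 cells, measured 24 h after dosing through RT-PCR and fluorescent capillary electrophoresis.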

[19] = ATG_DR4_LXR_CIS: Attagene CIS-FACTORIAL HepG2 Assay for human Liver X Receptor (LXR), DR4 submotif (AID 2282929); settings: HepG2 Attagene DR4 cis-reporter, mRNA transcription; actives raise or lower the signal
How it was run: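 HepG2 cells transiently transfected with cis-promoter-driven multiplexed reporter units (DR4 element) were dosed for 24 h. Reporter mRNA was quantified by RT-PCR, fluorescent primer extension, HpaI digestion and capillary electrophoresis; bidirectional fitting versus DMSO baseline.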

[20] = ATG_ERE_CIS: Attagene CIS-FACTORIAL HepG2 Assay for Estrogen Response Element (ERE) (AID 2282940); settings: HepG2 ERE cis-reporter, Attagene RNA transcript; actives raise or lower the signal
How it was run: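 After a 24 h chemical treatment, RNA from reporter-transfected HepG2 cells is reverse-transcribed, PCR-amplified and fluorescently labelled. Fragments separated by capillary electrophoresis give reporter signal; DMSO serves as negative control.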

Measured: outcome

Chain of Hepatocyte nuclear factor 3-beta (Homo sapiens) (Q9Y261 whole entry, looked up): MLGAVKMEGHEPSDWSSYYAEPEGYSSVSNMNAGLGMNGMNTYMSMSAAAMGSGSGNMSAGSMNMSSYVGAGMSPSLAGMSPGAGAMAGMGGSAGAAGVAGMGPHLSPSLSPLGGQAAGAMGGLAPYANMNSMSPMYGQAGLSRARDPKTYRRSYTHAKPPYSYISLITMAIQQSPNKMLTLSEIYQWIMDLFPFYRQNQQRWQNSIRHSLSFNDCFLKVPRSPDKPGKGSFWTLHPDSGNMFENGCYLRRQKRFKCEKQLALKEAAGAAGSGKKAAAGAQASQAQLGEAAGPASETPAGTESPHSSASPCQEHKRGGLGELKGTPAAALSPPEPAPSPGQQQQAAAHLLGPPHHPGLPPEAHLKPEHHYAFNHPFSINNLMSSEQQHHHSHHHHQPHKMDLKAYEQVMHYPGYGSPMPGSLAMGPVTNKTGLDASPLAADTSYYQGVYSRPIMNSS
Chain of Aryl hydrocarbon receptor (Homo sapiens) (P35869 whole entry, looked up): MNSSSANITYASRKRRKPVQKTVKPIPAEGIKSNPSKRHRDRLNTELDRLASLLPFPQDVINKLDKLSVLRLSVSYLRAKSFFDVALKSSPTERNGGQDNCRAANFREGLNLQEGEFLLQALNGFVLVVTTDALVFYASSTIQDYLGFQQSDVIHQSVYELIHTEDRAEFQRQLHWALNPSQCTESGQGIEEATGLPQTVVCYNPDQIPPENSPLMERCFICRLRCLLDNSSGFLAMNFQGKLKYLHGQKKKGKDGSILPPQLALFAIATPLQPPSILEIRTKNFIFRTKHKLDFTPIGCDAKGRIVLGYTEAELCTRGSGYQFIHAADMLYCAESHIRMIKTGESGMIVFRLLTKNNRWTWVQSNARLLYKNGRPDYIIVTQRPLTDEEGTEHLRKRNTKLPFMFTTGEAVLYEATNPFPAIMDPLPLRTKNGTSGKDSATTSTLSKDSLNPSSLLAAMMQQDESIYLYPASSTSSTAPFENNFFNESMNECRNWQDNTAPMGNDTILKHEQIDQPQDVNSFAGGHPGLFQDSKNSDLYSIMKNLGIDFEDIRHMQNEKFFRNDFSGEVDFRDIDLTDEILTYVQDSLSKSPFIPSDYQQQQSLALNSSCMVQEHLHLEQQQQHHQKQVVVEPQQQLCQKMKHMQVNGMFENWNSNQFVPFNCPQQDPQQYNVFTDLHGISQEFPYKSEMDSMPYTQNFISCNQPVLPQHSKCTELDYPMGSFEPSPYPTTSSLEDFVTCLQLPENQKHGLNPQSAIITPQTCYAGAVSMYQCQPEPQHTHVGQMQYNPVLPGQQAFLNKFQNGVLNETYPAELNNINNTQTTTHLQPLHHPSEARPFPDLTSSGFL
Chain of Transcription factor E2F1 (Homo sapiens) (Q01094 whole entry, looked up): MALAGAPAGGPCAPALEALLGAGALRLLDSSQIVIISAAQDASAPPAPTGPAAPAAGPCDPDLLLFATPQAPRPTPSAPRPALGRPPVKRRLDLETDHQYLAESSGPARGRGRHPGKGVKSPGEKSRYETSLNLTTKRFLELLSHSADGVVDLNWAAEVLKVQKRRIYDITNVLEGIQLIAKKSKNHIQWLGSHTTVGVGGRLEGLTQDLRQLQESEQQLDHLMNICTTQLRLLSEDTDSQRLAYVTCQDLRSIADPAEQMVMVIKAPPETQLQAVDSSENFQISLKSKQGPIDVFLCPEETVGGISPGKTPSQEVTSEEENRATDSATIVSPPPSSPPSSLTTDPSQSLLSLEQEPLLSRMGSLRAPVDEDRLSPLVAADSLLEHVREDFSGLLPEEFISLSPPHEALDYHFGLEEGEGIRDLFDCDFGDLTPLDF
Chain of CCAAT/enhancer-binding protein beta (Homo sapiens) (P17676 whole entry, looked up): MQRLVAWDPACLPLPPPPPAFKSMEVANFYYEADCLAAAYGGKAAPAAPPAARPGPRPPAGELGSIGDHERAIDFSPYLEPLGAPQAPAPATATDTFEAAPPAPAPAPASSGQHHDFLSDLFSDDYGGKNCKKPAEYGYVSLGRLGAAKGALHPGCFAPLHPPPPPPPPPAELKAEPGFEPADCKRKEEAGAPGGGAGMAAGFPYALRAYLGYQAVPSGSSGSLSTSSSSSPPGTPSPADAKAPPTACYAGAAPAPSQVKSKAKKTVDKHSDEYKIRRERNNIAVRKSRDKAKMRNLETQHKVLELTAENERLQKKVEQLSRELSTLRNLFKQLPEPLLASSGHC
Chain of Retinoic acid receptor alpha (Homo sapiens) (P10276 whole entry, looked up): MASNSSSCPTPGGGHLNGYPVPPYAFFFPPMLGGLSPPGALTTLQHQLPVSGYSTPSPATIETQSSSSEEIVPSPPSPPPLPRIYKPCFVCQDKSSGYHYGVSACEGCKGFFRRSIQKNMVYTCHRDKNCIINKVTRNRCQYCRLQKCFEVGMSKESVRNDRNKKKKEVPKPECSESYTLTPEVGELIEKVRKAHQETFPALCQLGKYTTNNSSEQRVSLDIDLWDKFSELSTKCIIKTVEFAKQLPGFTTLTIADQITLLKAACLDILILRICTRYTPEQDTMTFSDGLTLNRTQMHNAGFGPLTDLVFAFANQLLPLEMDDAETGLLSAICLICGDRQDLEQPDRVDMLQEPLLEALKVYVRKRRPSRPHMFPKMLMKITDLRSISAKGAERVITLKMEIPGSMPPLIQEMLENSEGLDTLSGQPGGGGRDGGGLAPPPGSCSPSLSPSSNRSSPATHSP

S=C(S)NCCNC(=S)S
inactive: [1] | [2] | [3] | [4] | [5] | [6] | [7] | [8] | [9] | [10] | [11] | [12] | [13] | [14] | [15] | [16]

CCCC(=O)OCCC(C)CCC=C(C)C (centres undefined)
inactive: [1] | [2] | [3] | [4] | [17] | [5] | [6] | [18] | [7] | [9] | [10] | [11] | [12] | [13] | [14] | [16]

CNC(=O)Oc1ccc2c(c1)[C@]1(C)CCN(C)[C@@H]1N2C
inactive: [1] | [3] | [19] | [4] | [17] | [5] | [6] | [7] | [8] | [9] | [10] | [11] | [20] | [12] | [13] | [14] | [15] | [16]

CC(=O)C=CC1=C(C)CCCC1(C)C
inactive: [1] | [3] | [4] | [5] | [6] | [7] | [8] | [9] | [11] | [20] | [12] | [14] | [15] | [16]

Reference: PubChem BioAssay (EPA / NIEHS)
